Each structure is given as a SMILES string. Active and inactive are the calls of the source. The call rests on the fitted dose curve.

The nature of the experiment: Cell Proliferation Assay Versus the ED40515 IL2 Independent ATL cell lines (AID 1053194). The note with it: ED40515 IL2-independent ATL cells. The text has this: Adult T-cell leukemia (ATL) develops in individuals infected with human T-cell lymphotropic virus-1 (HTLV-1). Clinically, ATL is subclassified into four subtypes: smoldering, chronic, lymphomatous, and acute. Two autocrine loops (IL-2/IL-2Ralpha and IL-15/IL-15Ralpha) and one paracrine stimulation loop that involves IL-9 expression by ATL cells and IL-9Ralpha expression on monocytes are required to maintain viability and proliferation in the smoldering and chronic forms of the disease. These assays examined the differential response profiles for the MIPE library of approved and investigational drugs versus an IL2 dependent and independent matched ATL cell line, with the current submission examining the differential response profiles for drugs on an IL2 independent matched ATL cell line
Plate log growing ED40515 -IL2 cells: 1000cells/ well in 5uL phenol red free RPMI +5% FBS +1x p/s, Glutamine using 1536 well white griener tissue culture plates and multidrop cassette acoustic dispensing Columns 1 and 3 DMSO Columns 2 and 4, 9.2 uM Bortezomib Incubate 48 hours for celltiter glo 37C with 5%CO2 and 95% humidity with low evaporation lids Dispense 3 uL per well of cell titer glo with multidrop Incubate for 15 minutes at RT Read on VL/2 using Luminesence Wheel (Filter A)
`Cc1ccc2c(c1)C(=O)[C@@]1(O)CCN(c3ccccc3)C1=N2`: the Potency is 13.2 µM (active).
The result for `COc1ccc2c3n(c(=NC(=O)c4cccnc4)nc2c1OC)CCN3` reads 23.5 µM (active); that for `Oc1cccc(-c2nc(N3CCOCC3)c3oc4ncccc4c3n2)c1`, 1.32 µM (active).
Next, `Cc1cc([C@@H](C)Nc2ccccc2C(=O)O)c2nc(N3CCOCC3)cc(=O)n2c1`: 20.9 µM (active).
Turning to `CCOc1cc(N2CCC(O)CC2)ccc1Nc1ncc2c(n1)N(C)c1ccccc1C(=O)N2C`, the Potency was 5.26 µM (active).
As for `Nc1ncnc2nc(-c3ccc(N4CCOCC4)nc3)cc(-c3cccc(Br)c3)c12`, the Potency was 29.6 µM (active).
Next, `O=C(NOC[C@H](O)CO)c1ccc(F)c(F)c1Nc1ccc(I)cc1F`: 33.2 µM (active); `CCOC(=O)N[C@@H]1CC[C@@H]2[C@@H](C1)C[C@H]1C(=O)O[C@H](C)[C@H]1[C@@H]2C=Cc1ccc(-c2cccc(F)c2)cn1`: 16.6 µM (active); `COc1ccc(CCN2CCN(CCCc3ccccc3)CC2)cc1OC`: 7.43 µM (active).
In the case of `O=C1CCCC2=C1C(c1[nH]ncc1Cl)N=C(Nc1nc3ccccc3o1)N2` (stereo not given), the Potency was 16.6 µM (active).
The result for `O=C(O)c1ccc(-c2c[nH]c3ccc(-c4ccccc4)cc23)cc1C1CCCC1` reads 2.35 µM (active); that for `C#Cc1cccc(Nc2ncnc3cc(OCCOC)c(OCCOC)cc23)c1`, 11.8 µM (active).
With `COc1ccc(-c2ccc3c(N4CCOCC4)nc(N4C[C@@H](C)O[C@@H](C)C4)nc3n2)cc1CO`, the Potency was 0.59 µM (active).
As to `CCCc1nc2c(C)cc(-c3nc4ccccc4n3C)cc2n1Cc1ccc(-c2ccccc2C(=O)O)cc1`, the Potency was 37.2 µM (active).
Turning to `CC[C@@H](C)[C@H](NC(=O)[C@H](CC1CCCCC1)NC(=O)c1ccno1)C(=O)N1CCC2(CCc3ccccc32)CC1`, the Potency is 10.5 µM (active).
Next, `Cc1csc(NC(=O)c2sc3nc4c(c(C(F)(F)F)c3c2N)CCC4)n1`: 26.4 µM (active).
Next, `COc1ccc(C2=N[C@H](c3ccc(Cl)cc3)[C@H](c3ccc(Cl)cc3)N2C(=O)N2CCNC(=O)C2)c(OC(C)C)c1`: 33.2 µM (active); `CC1(C)Cc2c(-c3ccccc3)c(-c3ccc(Cl)cc3)c(CC(=O)O)n2C1`: 11.8 µM (active).
For `Cc1c(C)c2c(c(C)c1O)CCC(C)(COc1ccc(CC3SC(=O)NC3=O)cc1)O2` (stereo not given), the Potency is 37.2 µM (active).
Turning to `N#CC[C@H](C1CCCC1)n1cc(-c2ncnc3[nH]ccc23)cn1`, the Potency was 20.9 µM (active).
The result for `C[C@]1(c2nc3c(C(N)=O)cccc3[nH]2)CCCN1` reads 16.6 µM (active).
The result for `NC(=O)c1ccc(-c2nc(-c3ccc4c(c3)OCCO4)c(-c3ccccn3)[nH]2)cc1` reads 20.9 µM (active); that for `c1ccc(-c2nn3c(c2-c2ccnc4cc(OCCN5CCOCC5)ccc24)CCC3)nc1`, 26.4 µM (active).
Turning to `Nc1nccc(-c2ccc3noc(-c4ccc(Cl)cc4)c3c2)n1`, the Potency is 18.7 µM (active).
Take `Cc1oncc1C(=O)Nc1ccc(C(F)(F)F)cc1`: the Potency was 14.8 µM (active).
`COCCNCCCn1c(C(=O)CF)c(-c2ccc(C)cc2)c2c(N)ncnc21`: the Potency was 9.35 µM (active).
As to `CCOc1ccn(-c2ccc(F)cc2)c(=O)c1C(=O)Nc1ccc(Oc2ccnc(N)c2Cl)c(F)c1`, the Potency was 23.5 µM (active).
As to `COc1cc(F)c(F)c(Nc2ccc(I)cc2F)c1NS(=O)(=O)C1(C[C@H](O)CO)CC1`, the Potency was 26.4 µM (active).
As to `Cc1ccccc1C(C(=O)NC1CCCC1)N(C(=O)Cn1cnc2ccccc21)c1cccc(F)c1` (stereo not given), the Potency is 20.9 µM (active).
For `COc1ccc(-c2c(-c3ccc(O)cc3O)n[nH]c2C)cc1`, the Potency is 23.5 µM (active).
Next, `COc1ccc2nc(S(=O)Cc3ncc(C)c(OC)c3C)[nH]c2c1` (stereo not given): 1.05 µM (active); `Cc1cnc(Nc2ccc(OCCN3CCCC3)cc2)nc1Nc1cccc(S(=O)(=O)NC(C)(C)C)c1`: 33.2 µM (active).
`C[C@@H]1C[C@H]2[C@@H]3CCC4=CC(=O)C=C[C@]4(C)C3(F)[C@@H](O)C[C@]2(C)[C@@]1(O)C(=O)CO` (stereo not given in full): the Potency was 20.9 µM (active).
Regarding `CCN(CCCO)CCCOc1ccc2c(Nc3cc(CC(=O)Nc4cccc(F)c4)[nH]n3)ncnc2c1`, the Potency is 26.4 µM (active).
`COc1ccc(-c2ccc3c(N4CCOC[C@H]4C)nc(N4CCOC[C@H]4C)nc3n2)cc1CO`: the Potency is 0.0083 µM (active).
The result for `Cc1ccnc(NS(=O)(=O)c2ccc(NC(=O)Nc3ccc(S(=O)(=O)Nc4nccc(C)n4)cc3)cc2)n1` reads 6.62 µM (active); that for `OC(CN1CCC(Cc2ccc(F)cc2)CC1)c1ccc(Cl)cc1` (stereo not given), 26.4 µM (active); that for `O=S(=O)(N=Cc1c(O)ccc2ccccc12)c1cccs1`, 26.4 µM (active).
Turning to `Cc1ccc(-n2nc(C(C)(C)C)cc2NC(=O)Nc2ccc(OCCN3CCOCC3)c3ccccc23)cc1`, the Potency was 26.4 µM (active).
As to `CS(=O)(=O)c1cccc(CNc2nc(Nc3ccc4c(c3)CCC(=O)N4)ncc2C(F)(F)F)c1`, the Potency was 4.69 µM (active).

The values are drawn from PubChem BioAssay (NCATS).
